# Measurements reported in PubChem BioAssay (NCI).
# The panel holds about 83,000 compounds, 20% with a hit somewhere; the sample as a whole holds those more often.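 A percent growth of 40 corresponds to 60% growth inhibition; 0 means no net growth; -100 means all cells died. Active threshold: below 10.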 Unmarked numbers belong to inactive results. Active and inactive are the calls of the source.
# Key:
# Test in all cases: NCI-60 one-dose screen, 48 h (100 = growth as untreated, 0 = no growth, -100 = all killed)
# Conditions in all cases: 10 µM unless noted
# SR leukemia = system: SR leukemia
# RPMI-8226 leukemia = system: RPMI-8226 leukemia
# OVCAR-4 ovarian = system: OVCAR-4 ovarian
# SK-OV-3 ovarian = system: SK-OV-3 ovarian
# IGROV1 ovarian = system: IGROV1 ovarian
# OVCAR-3 ovarian = system: OVCAR-3 ovarian
# HS 578T breast = system: HS 578T breast
# NCI/ADR-RES ovarian = system: NCI/ADR-RES ovarian
# T-47D breast = system: T-47D breast
# BT-549 breast = system: BT-549 breast
# MDA-MB-435 melanoma = system: MDA-MB-435 melanoma
# SW-620 colon = system: SW-620 colon
# MCF7 breast = system: MCF7 breast
# HCT-116 colon = system: HCT-116 colon
# HCC-2998 colon = system: HCC-2998 colon
# KM12 colon = system: KM12 colon
# OVCAR-5 ovarian = system: OVCAR-5 ovarian
# OVCAR-8 ovarian = system: OVCAR-8 ovarian
SMILES,growth (SR leukemia),growth (RPMI-8226 leukemia),growth (OVCAR-4 ovarian),growth (SK-OV-3 ovarian),growth (IGROV1 ovarian),growth (OVCAR-3 ovarian),growth (HS 578T breast),growth (NCI/ADR-RES ovarian),growth (T-47D breast),growth (BT-549 breast),growth (MDA-MB-435 melanoma),growth (SW-620 colon),growth (MCF7 breast),growth (HCT-116 colon),growth (HCC-2998 colon),growth (KM12 colon),growth (OVCAR-5 ovarian),growth (OVCAR-8 ovarian)
Cc1ccc(C(=O)NN2C(=O)CSC2c2ccc(Cl)cc2)cn1 (stereo not given),80.8%,113%,101%,97.1%,54.8%,111%,130%,93.2%,84%,192%,91.1%,97%,105%,96%,96.5%,97.9%,–,–
COc1cc(C2CC(c3cccc(Br)c3)=NN2C(C)=O)cc(OC)c1OC (stereo not given),46.3%,4.29% (active),41.7%,–,-17.3% (active),-22% (active),34.6%,-19.5% (active),69.7%,-8.75% (active),-51.2% (active),24.8%,22.8%,17.2%,-31% (active),16.9%,46.5%,–
Cc1ccc(C(C)C)cc1C(=O)C[n+]1ccccc1,86.1%,114%,101%,97.7%,98.6%,101%,100%,107%,88.7%,95.8%,101%,106%,87.1%,79%,107%,101%,91.1%,–
COc1ccccc1/C=C1\Oc2cc(OCCN3CCC(Cc4ccccc4)CC3)ccc2C1=O,5.96% (active),–,93.2%,106%,82.6%,98%,82.8%,89.2%,85.8%,85.4%,91.1%,69.1%,80.1%,73.9%,37.9%,–,89.3%,81.2%
CCCCn1c(=O)c(-c2cc(-c3ccc(Cl)cc3)nc(-c3ccc(Cl)cc3)c2)cc2cc(Cl)ccc21,106%,–,105%,102%,103%,117%,108%,109%,103%,106%,103%,99.7%,98.4%,106%,102%,102%,98.4%,101%
COc1ccc2sc3c(NCCCNCCO)nc4ccccc4c3c(=O)c2c1,-46.9% (active),–,4.38% (active),85.7%,45.9%,0.904% (active),53%,63.8%,86.5%,81.7%,10.6%,-83.2% (active),25.7%,-79.3% (active),-84.3% (active),-15.6% (active),84.2%,54.6%
COc1cc(C(=O)c2cnc(-c3c[nH]c4cccc(C)c34)[nH]2)cc(OC)c1OC,4.87% (active),10%,34.5%,–,22.1%,-49% (active),21.2%,3.24% (active),52.2%,38.3%,-43.5% (active),18%,17.7%,-10.4% (active),20.1%,0.911% (active),–,–
O=C(Nc1ccc(Cl)cc1F)c1ccccc1O,15.8%,–,54.6%,42.3%,20.5%,30.9%,41.6%,34.5%,29.9%,24.9%,41.3%,60.4%,47.6%,34.6%,77.1%,54.4%,71.1%,44.8%
O=c1c2cc(F)ccc2sc2c(N3CCCCC3)nc3ccccc3c12,121%,–,116%,103%,101%,110%,105%,101%,105%,90.3%,107%,104%,95.8%,90.9%,101%,105%,98.4%,99.6%
O=c1c2cc(F)ccc2sc2c(NCCCNCCO)nc3ccccc3c12,-45.1% (active),–,33.3%,79.7%,22.4%,-14.6% (active),34.5%,32.4%,22.9%,66.2%,-82.5% (active),-78.3% (active),-51.2% (active),-94.1% (active),-90.8% (active),-77% (active),63.4%,26%
COc1cc2cc(Oc3ccc(NC(=O)Nc4ccc(Cl)c(Cl)c4)cc3)c(C)nc2cc1OCCN1CCOCC1,5.6% (active),–,85%,111%,97.8%,106%,102%,91.4%,75.1%,72.5%,91.8%,104%,60.1%,86.1%,116%,91.7%,127%,91.1%
Cc1cc(-c2cc(C)c(N)cc2C)c(C)cc1N,45.5%,–,117%,95.7%,109%,107%,107%,100%,90.4%,92.3%,6.88% (active),100%,80.7%,78.8%,104%,75.2%,97.2%,103%
Cc1ccc(-c2nc(N3CCN(CC(=O)Nc4ccc(Cl)cc4)CC3)c3ccccc3n2)cc1,79.1%,–,96.2%,94.3%,96.3%,97.8%,92.6%,84.5%,80.2%,102%,96.4%,97.5%,77.5%,89.9%,82.4%,92.4%,93.9%,92.3%
O=C(N/N=C/[C@H](O)[C@H](O)[C@H](O)CO)c1ccc(NC(=O)c2cccnc2)cc1,99.9%,–,110%,110%,107%,118%,98.4%,109%,99.2%,102%,103%,103%,92%,105%,110%,103%,102%,102%
O=c1cc(SCc2ccccc2)nc[nH]1,127%,–,117%,114%,111%,114%,119%,101%,114%,103%,106%,107%,101%,104%,112%,94.8%,93.5%,117%
NC(=O)C1(Nc2ccc(Br)cc2)CCCC1,84.3%,–,115%,103%,108%,113%,111%,111%,98.9%,104%,105%,106%,92.2%,105%,116%,109%,96.7%,102%
CN(C)CCN1CCN(c2ncccc2C2Nc3ccccc3-n3cccc32)CC1 (stereo not given),98.3%,–,113%,107%,105%,115%,95.7%,104%,90.1%,92.3%,101%,97.8%,101%,105%,114%,–,100%,101%
Oc1ccc(C#CCOc2ccccc2)cc1CNCCN(Cc1ccccn1)Cc1ccccn1,-4.08% (active),–,11.3%,18%,13.4%,12.1%,35.5%,0.625% (active),14.4%,37.7%,32.6%,15.6%,4.05% (active),9.79% (active),28.4%,18.9%,27.2%,15.2%
